# A selection: hits, their analogues and other compounds. The true share with any hit is near 2.1%.
# IEC-6 cytotox – cytotoxicity in IEC-6 intestinal epithelial cells, primary screen, cytotoxicity control for KLF5 inhibitor project, cell-based, luminescence | 290,000 tested, 0.78% active | AID 1825, 2009 | IEC-6 cytotoxicity, luminescence viability | inhibition, % at 5 µM; in the data active means inhibition above about 22%;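 further: 0% = plate median of test compound wells and 100% = cytotoxic reference compound wells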
# KLF5 inhibitor – KLF5 expression inhibitors, primary screen, DLD-1 cells, luminescence; DLD-1 KLF5 promoter-luciferase reporter; inhibition, % at 5 µM; 290,000 tested, 0.23% active; AID 1700, 2009;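 active means inhibition above a per-plate limit of that plate's mean compound inhibition plus 3 SD, cut at about 60% in these data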;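 further: 0% = DMSO wells and 100% = LY294002 at 200 µM; higher means less KLF5 promoter-driven luciferase light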
# aSyn 5UTR inh – MLPCN primary screen, SNCA 5' untranslated region | inhibition, % (tested at 7.5 µM) | 300,000 tested, 0.82% active | alpha-synuclein 5'UTR reporter, inhibitor activity; in the data active means inhibition above about 60%;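 further: H4 neuroglioblastoma cells stably carrying SNCA 5'UTR luciferase fusion; 0% = DMSO wells and 100% = positive control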
# Ba/F3 V617F tox – reduced viability of JAK2V617F-dependent Ba/F3 cells, primary screen, JAK2V617F inhibitor project, cell-based, Ba/F3 EpoR-JAK2V617F, luminescence; ATP luminescence; inhibition, % at 5.6 µM; 220,000 tested, 1.1% active; AID 1446, 2008;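 active means inhibition above the campaign mean plus 3 SD over all tested compounds, cut at about 24% in these data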;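 further: cytokine-independent growth of Ba/F3 cells driven by EpoR plus mutant JAK2; 0% = DMSO-treated cells and 100% = JAK inhibitor I control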
# APP transl inh – inhibitors of APP translation via 5'UTR reporter, primary screen, APP 5'UTR luciferase, SH-SY5Y cells | SH-SY5Y APP 5'UTR-luciferase reporter, luminescence | inhibition, % at 2 µM | 190,000 tested, 0.82% active | AID 1285, 2008;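 active means inhibition above a set limit, derived from the sample mean plus 3 SD, cut at about 45% in these data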
# BaF3 parental – parental Ba/F3 cell viability inhibition, counter-screen for JAK2V617F inhibitor project, murine pro-B, CellTiter-Glo luminescence. CellTiter-Glo ATP luminescence. 220,000 tested, 1.1% active. inhibition, % at 5.6 µM;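 active means inhibition above a per-campaign cutoff, the mean inhibition of all tested compounds plus 3 SD, cut at about 27% in these data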;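 further: 0% = DMSO wells and 100% = JAK Inhibitor I control wells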
# * marks the source's active call; other numbers are inactive results; . = not tested or not shown; ! = a repeat was not active.
SMILES,IEC-6 cytotox,KLF5 inhibitor,aSyn 5UTR inh,Ba/F3 V617F tox,APP transl inh,BaF3 parental
Cc1ccc(C(=O)Nc2cccc(C(=O)O)c2)cc1,4,59,87*,1,36,3
CCCCC(CC)CNC(=O)CN1C(=O)NC2(CCc3ccccc32)C1=O (centres undefined),1,-7,25,.,.,.
CCOc1ccc(-c2cc(CCCC(=O)NCc3ccc(C)cc3)no2)cc1,-1,17,81*,1,30,6
COc1ccc(N=Nc2ccc(O)c3ncccc23)cc1,10,-13,44,-3,.,4
COc1cccc(-n2c(-c3cccc(S(=O)(=O)N(C)C)c3)n[nH]c2=S)c1,3,-11,24,1,-8,5
COc1ccc(Br)cc1/C=N/NC(=O)c1ccco1,2,17,-1,3,-10,3
OC1(c2cccc(C(F)(F)F)c2)CCN(c2ncnc3c2[nH]c2ccc(F)cc23)CC1,-1,-13,.,20,15,35*
CC(C)NC(=O)NC(=O)COC(=O)C1(C)CC1(Cl)Cl (centres undefined),2,-26,6,3,-17,10
O=C(NCCNC(=O)c1cnccn1)c1ccc(Cl)c(Cl)c1,11,-14,10,.,.,.
Cc1ccc(NC(=O)c2cc(N3C(=O)C=CC3=O)ccc2N2CCOCC2)cc1,0,-24,12,-3,77*,6
CC1CCN(c2nc3ccc(C(=O)O)cc3s2)CC1,-3,62,106*,-1,46*,3
Cc1ccc(/C=N/NC(=O)c2nnn(-c3nonc3N)c2-c2cccs2)cc1,10,11,69*,.,.,.
CC1CCCCC1NS(=O)(=O)c1ccc(S(=O)(=O)NCc2ccncc2)cc1 (centres undefined),12,-36,7,42*,-1,47*
O=C(NCC1CCCO1)C(c1ccncc1)N(Cc1cccs1)C(=O)Cn1nnc(-c2ccc(F)cc2)n1 (centres undefined),-3,-10,19,-4,48*,-1
COc1cc(/C=N/Nc2nc(N3CCCC3)nc(N3CCCC3)n2)ccc1O,3,-8,0,0,0,2
Brc1ccc(N=Nc2ccc3ccccc3n2)cc1,12,-31,95*,0,.,0
CCC(=O)Nc1nc2ccccc2n1Cc1ccc(C)cc1,12,-14,77*,-1,9,1
O=C(Nc1cccc(Cl)c1)Nc1nccs1,11,-88,-159,1,-40,6
Cc1c(N/N=C(\C#N)C(=O)c2ccc(Cl)cc2)c(=O)n(-c2ccccc2)n1C,20,31,86*,31*,73*,62*
CCOC(=O)Nc1ccc2c(c1)N(C(=O)CN1CCN(CCO)CC1)c1ccccc1CC2,5,-11,-5,.,.,.
Cc1ccc(Oc2c(F)c(F)nc(N3CCCC3)c2F)cc1,-7,-27,1,0,-1,2
c1ccc(N2CCN(c3nnnn3-c3ccccc3)CC2)cc1,-5,8,-19,-2,48*,2
Cc1ccc(-c2cnc(-c3ccncc3)o2)cc1,-12,-57,-157,3,-67,7
Cc1ccc(NC(=O)C(=O)NCC2OCCc3ccccc32)cc1 (centres undefined),0,-3,-46,-2,-6,4
CC(=O)Nc1sc(NC(=O)c2ccc(Cl)cc2)nc1-c1cccs1,3,-6,-73,2,-9,5
SMILES,IEC-6 cytotox,KLF5 inhibitor,aSyn 5UTR inh,Ba/F3 V617F tox,APP transl inh,BaF3 parental
COc1cccc(-n2nc(C(N)=O)c(O)cc2=O)c1,-1,-18,5,1,-3,3
CCOc1ccc(/C=N/NC(=O)c2nnn(-c3nonc3N)c2CN(C)C2CCCCC2)cc1,-1,-6,1,.,.,.
COC(=O)c1cc(NC(=O)c2c(Cl)nc3sccn23)cc(C(=O)OC)c1,-2,3,80*,1,5,4
CCN(CC)c1ccc(C(=O)OCc2cc(=O)oc3cc(O)ccc23)cc1,1,3,117*,4,3,12
Cc1ccc(C(=O)N2CCCC2)cc1S(=O)(=O)N1CCCCC1,2,7,-6,.,.,.
Cc1nn(C(C)C(=O)NCc2ccco2)c(C)c1[N+](=O)[O-] (centres undefined),-4,-2,4,-2,3,0
